This experiment deals with Polyadenylate-binding protein 1 (Homo sapiens) (UniProt P11940). In words: PABP poly(A) RNA binding inhibitors, primary screen, biochemical, fluorescence polarization, uHTS (AID 2014).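 Note: calls also rest on retests at 20 µM and on dose response follow-up.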 Conditions: stronger effect = higher value. In general terms: Polarisation of emitted light reports the rotation of a fluorescent probe.

The campaign covered roughly 290,000 compounds. About 3,000 (1%) were called active. The rule behind the calls is not given here. Many of the other results were omitted from the sample, so actives are more common in it than they were.

Chain of Polyadenylate-binding protein 1 (Homo sapiens) (P11940 whole entry, looked up): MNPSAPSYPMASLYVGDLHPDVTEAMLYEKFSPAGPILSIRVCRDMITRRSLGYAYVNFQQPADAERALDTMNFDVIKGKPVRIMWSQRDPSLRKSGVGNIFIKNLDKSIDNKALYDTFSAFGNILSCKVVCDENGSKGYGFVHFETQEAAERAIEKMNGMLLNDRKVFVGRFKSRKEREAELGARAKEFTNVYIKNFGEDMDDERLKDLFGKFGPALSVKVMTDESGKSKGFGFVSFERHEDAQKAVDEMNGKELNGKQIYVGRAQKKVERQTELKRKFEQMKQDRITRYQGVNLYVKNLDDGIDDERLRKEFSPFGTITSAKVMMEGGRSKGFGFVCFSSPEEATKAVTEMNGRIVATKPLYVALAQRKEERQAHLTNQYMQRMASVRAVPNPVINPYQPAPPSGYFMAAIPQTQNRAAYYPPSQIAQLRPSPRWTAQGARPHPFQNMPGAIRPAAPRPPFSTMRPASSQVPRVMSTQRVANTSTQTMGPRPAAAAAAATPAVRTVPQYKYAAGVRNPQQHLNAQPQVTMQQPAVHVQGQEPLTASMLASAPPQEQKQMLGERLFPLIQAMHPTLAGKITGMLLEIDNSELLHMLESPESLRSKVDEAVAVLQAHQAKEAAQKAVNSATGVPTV

With `O=C1NC(=O)N(CCc2ccc(F)cc2)C(=O)/C1=C/C=C/c1ccccc1`, the inhibition (at 35 µM) was -13.4% (inactive).

As for `CN(C)C(=O)Oc1ccc2c(c1)O/C(=C\c1ccccc1)C2=O`, under “at 35 µM”, the inhibition is -6.7% (inactive).

In the case of `O=C(O)COc1ccccc1/C=C1\C(=O)NC(=O)N(CCC2=CCCCC2)C1=O`, the inhibition (at 35 µM) is 53.5% (active).

As to `O=C(N/N=C/c1c(O)n(C2CC2)c(=S)[nH]c1=O)c1ccccc1Cl`, the inhibition (at 35 µM) was 31% (inactive).

Regarding `CN(C)S(=O)(=O)c1cc(C(=O)N2CCC(C(=O)O)(c3ccccc3)CC2)ccc1Cl`, under “at 35 µM”, the inhibition was 7.1% (inactive).

`COc1cccc(C(=O)N2C[C@H]3C[C@@H](C2)c2cccc(=O)n2C3)c1`: for the setting “at 35 µM”, the inhibition is 1.4% (inactive).

Take `O=C1NC(=O)N(Cc2ccco2)C(=O)/C1=C\c1cccn1CCOc1ccccc1`: the inhibition (at 35 µM) was 10.9% (inactive).

Take `CC(=O)c1c(O)n(C2CCCCCC2)c(=O)[nH]c1=O`: the inhibition (at 35 µM) is 75.6% (active).

For `O=[N+]([O-])c1cnc2ccc3ccccc3c2c1`, under “at 35 µM”, the inhibition is 3.3% (inactive).

`O=c1[nH]c(=O)n(CCc2ccc(F)cc2)c(O)c1/C=N/N1CCCCC1`: the inhibition (at 35 µM) is -15% (inactive).

On to `O=C1CC(=O)N(Cc2ccccc2)C(=O)N1CCCCCCN1C(=O)CC(=O)N(Cc2ccccc2)C1=O`, for which the inhibition runs as follows: (at 35 µM) 25.8% (active); (confirmation repeats, at 20 µM) 112%.

For `Cc1cccc(N2C(=O)NC(=O)/C(=C\c3cnn(-c4ccccc4)c3)C2=O)c1`, under “at 35 µM”, the inhibition is -12.4% (inactive).

Regarding `O=C(Cc1ccc(Cl)cc1)NCCN1CCN(C(=O)Cc2ccc(Cl)cc2)CC1`, for the setting “at 35 µM”, the inhibition was 3.1% (inactive).

`CCN(CC)C(=O)c1ccc(NC(=O)c2sccc2-c2ccccc2)cc1`: the inhibition (at 35 µM) is -2.6% (inactive).

Consider `O=C(N/N=C/c1c(O)n(C2CC2)c(=S)[nH]c1=O)c1ccccc1`, for which the inhibition (at 35 µM) was 0.6% (inactive).

On to `O=C(O)c1ccccc1NC(=O)C1C2CCC(O2)C1C(=O)O` (stereo unspecified), for which, where the note is “at 35 µM”, the inhibition is -8.7% (inactive).

`COc1ccccc1NC(=O)N1C[C@@H]2C[C@@H](C1)c1cccc(=O)n1C2`: the inhibition (at 35 µM) was -1.1% (inactive).

As for `CC(C)(C)c1ccc(CN2C(=O)CN=C(c3ccccc3)c3ccccc32)cc1`, the inhibition (at 35 µM) is 12.1% (inactive).

Consider `CC(=O)Nc1ccc(C(=O)C(Cc2ccccc2)N(C)C)cc1` (stereo unspecified), for which the inhibition (at 35 µM) is -3.6% (inactive).

In the case of `CCN1CCN(Cc2cc(OC)c3c(c2)OCO3)CC1`, the inhibition (at 35 µM) was 16.4% (inactive).

Take `Oc1cc2c(cc1CN1CCN(c3ccccc3)CC1)OCO2`: the inhibition (at 35 µM) was 2% (inactive).

As to `CCN1C(=O)C(=Cc2c(C)n(CC(=O)NCC3CCCO3)c3ccccc23)C(=O)N(CC)C1=S` (stereo unspecified), the inhibition (at 35 µM) is -3.1% (inactive).

Turning to `O=C1NC(=O)N(c2ccccc2)C(=O)/C1=C/c1ccc([N+](=O)[O-])s1`, the inhibition is, setting by setting: (at 35 µM) 40.1% (inactive); (confirmation repeats, at 20 µM) 30.8%.

On to `Cc1ccc(C2CN(C)CC2C(=O)c2ccc(F)cc2)cc1` (stereo unspecified), for which the inhibition (at 35 µM) is 3.1% (inactive).

Turning to `O=C(CN1CCCC1=O)NCCc1ccccc1`, under “at 35 µM”, the inhibition is -2.9% (inactive).

On to `Cn1c(O)c(C=Nc2ccc3c(c2)CCC3)c(=O)n(C)c1=O`, for which the inhibition (at 35 µM) is -0.7% (inactive).

On to `COc1ccccc1OC(=O)c1ccc(C)c(S(=O)(=O)N2CCOCC2)c1`, for which the inhibition (at 35 µM) is -7% (inactive).

Regarding `CC1CCC(N(C)C2CCN(C)CC2)CC1` (stereo unspecified), the inhibition (at 35 µM) is 10.9% (inactive).

As for `c1ccc(CC2CCCCN2)cc1` (stereo unspecified), the inhibition (at 35 µM) is 1.7% (inactive).

Take `COc1ccc(CNCCc2ccc3c(c2)OCO3)c(OC)c1OC`: the inhibition (at 35 µM) is 11.3% (inactive).

For the compound `O=c1c2ccccc2nc(/C=C/c2ccco2)n1-c1ccccc1O`, the inhibition (at 35 µM) is 43.7% (active) and the inhibition (confirmation repeats, at 20 µM) was 54.4%.

Regarding `COc1ccc(Br)cc1CNCCc1cccc(Cl)c1`, the inhibition (at 35 µM) was 3.3% (inactive).

Consider `COCCNC(=O)CN1C2CCC1CC(O)(c1cccnc1)C2` (stereo unspecified), for which the inhibition (at 35 µM) was 14.6% (inactive).

For `N#CC1=C(N)Oc2c(c(=O)oc3ccccc23)C1c1ccccc1OC(=O)c1cccs1` (stereo unspecified), the inhibition (at 35 µM) was -4.4% (inactive).

For the compound `CN(C)c1ccc(/C=C2\CC3C4CC=C5CC(O)CCC5(C)C4CCC3(C)C2=O)cc1` (stereo unspecified), the inhibition is, setting by setting: (at 35 µM) 53.3% (active); (confirmation repeats, at 20 µM) 93.6%.

On to `C=CCN1C(=O)NC(=O)/C(=C/c2ccc(OCC(=O)Nc3ccc(C)cc3)cc2)C1=O`, for which the inhibition (at 35 µM) was 8.1% (inactive).

`COc1cccc(OC)c1C(=O)NC(=S)N1C[C@H]2C[C@H](C1)c1cccc(=O)n1C2`: the inhibition (at 35 µM) was 13.3% (inactive).

Turning to `CN(C)CCCN=Cc1c(O)n(Cc2ccco2)c(=O)[nH]c1=O`, the inhibition (at 35 µM) was 3% (inactive).

Consider `CC(C)n1c(=O)c(C=Nc2ccc(Br)cc2)c(O)n(Cc2ccco2)c1=O`, for which the inhibition is 6% (active) (at 35 µM) and 52% (confirmation repeats, at 20 µM).

For the compound `CCN(CC)C(=O)Oc1ccc(NC(=O)N2CCOCC2)cc1`, where the note is “at 35 µM”, the inhibition is 2.1% (inactive).

With `CCNc1nc2[nH]c(=O)c3c(c2s1)OC(N)=C(C#N)C3c1cccs1` (stereo unspecified), the inhibition (at 35 µM) was 68.5% (active).

For `Cc1cc(/C=C2/C(=O)NC(=O)N(Cc3ccco3)C2=O)c(C)n1-c1ccc(C(=O)O)cc1`, the inhibition is 47.1% (inactive) (at 35 µM) and 23.1% (confirmation repeats, at 20 µM).

In the case of `COc1ccc(CN2C(=O)NC(=O)/C(=C\c3ccc(OC)c(OC)c3OC)C2=O)cc1`, the inhibition is, setting by setting: (at 35 µM) 66.4% (inactive); (confirmation repeats, at 20 µM) 6.1%.

`COc1ccc(CNCCc2c[nH]c3ccccc23)cc1OC`: the inhibition (at 35 µM) was 11.6% (inactive).

Take `O=c1[nH]c(=O)n(Cc2ccccc2)c(O)c1/C=N/Nc1c(F)c(F)c(F)c(F)c1F`: the inhibition (at 35 µM) was 71% (active).

Consider `CN(C)CCN(CC1CCCN(Cc2ccccc2F)C1)C(=O)Cc1ccc(F)c(F)c1` (stereo unspecified), for which, where the note is “at 35 µM”, the inhibition was 0.6% (inactive).

In the case of `CC(C)c1ccc(OCC(=O)N2CCCN(C)CC2)cc1`, for the setting “at 35 µM”, the inhibition is -0.5% (inactive).

Consider `CC1(C)Cc2c(C#N)c(N3CCNCC3)nc(-c3ccco3)c2CS1`, for which the inhibition runs as follows: (at 35 µM) 47.2% (active); (confirmation repeats, at 20 µM) 59.2%.

On to `CCCCC(=O)N/N=C/c1c(O)n(-c2ccccc2)c(=O)[nH]c1=O`, for which, under “at 35 µM”, the inhibition was 5.3% (inactive).

As to `O=c1[nH]c(=O)n(CCc2ccccc2)c(O)c1/C=N/N1CCOCC1`, the inhibition (at 35 µM) was -1.6% (inactive).

On to `CN1CCC(OC(=O)c2cccc(F)c2)CC1`, for which the inhibition (at 35 µM) was -7.8% (inactive).

As for `c1ccc(CCNC2CCCCCC2)cc1`, where the note is “at 35 µM”, the inhibition was 8.2% (inactive).

Consider `O=c1c2ccccc2nc(-c2ccco2)n1-c1ccc(Br)cn1`, for which, for the setting “at 35 µM”, the inhibition is 5.1% (inactive).

Consider `O=C(N/N=C/c1c(O)n(Cc2ccccc2)c(=O)[nH]c1=O)c1ccccc1`, for which the inhibition runs as follows: (at 35 µM) 15% (active); (confirmation repeats, at 20 µM) 81.4%.

Consider `COc1ccc(N=Cc2c(O)n(C)c(=O)[nH]c2=O)cc1`, for which, for the setting “at 35 µM”, the inhibition is -8.6% (inactive).

Turning to `O=c1c2ccccc2nc(/C=C/c2ccc(F)cc2)n1-c1ccccc1O`, the inhibition (at 35 µM) is -9.7% (inactive).

As for `Cc1c(Oc2cc(NN3CCCCC3)c([N+](=O)[O-])cc2[N+](=O)[O-])cccc1[N+](=O)[O-]`, the inhibition (at 35 µM) was 2.3% (inactive).

Turning to `Cc1cccc(NC(=O)N2CC3CC(C2)c2cccc(=O)n2C3)c1` (stereo unspecified), under “at 35 µM”, the inhibition is -0.3% (inactive).

As for `COc1ccc2[nH]c3c(c2c1)CCN[C@H]3C`, the inhibition (at 35 µM) was 7.6% (inactive).

On to `CCC(=NCCc1ccccc1)c1c(O)n(C2CCCCC2)c(=O)[nH]c1=O`, for which the inhibition (at 35 µM) was -9.2% (inactive).

For the compound `COc1cccc(N2C(=O)NC(=O)/C(=C\c3ccc([N+](=O)[O-])s3)C2=O)c1`, the inhibition (at 35 µM) is -6.1% (active) and the inhibition (confirmation repeats, at 20 µM) came out at 95.4%.

As to `CCN(CC)CCOC(=O)c1cc2cc(COC)ccc2o1`, the inhibition (at 35 µM) is 70.7% (active).

As to `CC(=NCC1CCCO1)c1c(O)n(-c2ccccc2)c(=O)[nH]c1=O` (stereo unspecified), the inhibition (at 35 µM) is -3.4% (inactive).

Consider `COc1ccc(N2C(=O)/C(=C/c3ccco3)C(=O)NC2=S)cc1`, for which the inhibition by setting is: (at 35 µM) 38.7% (active); (confirmation repeats, at 20 µM) 73.3%.

With `O=C(NC(=S)N1C[C@H]2C[C@H](C1)c1cccc(=O)n1C2)c1ccc(F)cc1`, where the note is “at 35 µM”, the inhibition was 2.2% (inactive).

A word on the inhibition: it is the relative decrease from the control value, in per cent.

The values above are taken from PubChem BioAssay AID2014 (Sanford-Burnham Center for Chemical Genomics, 2009).
